{
  "source": "the supplement of paper PMC6853941",
  "data": [
    {"system": "MCF10A", "experiment": "perturbation Mahalanobis distance of morphological profile vs DMSO controls (Mahalanobis distance (SD units)); higher = stronger morphological change, active = 7 or more", "conditions": "screen batch: Batch1_Mahalanobis_Distance; 72 h", "method": "(§1)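 MCF10A cells were seeded onto drugs dispensed acoustically into 384-well plates, using one dose per drug chosen from its human peak plasma concentration, and incubated for 72 h at 37 °C. Cells were stained for DNA, tubulin and mitochondria and imaged; 78 CellProfiler features were extracted, plate-normalised and compared with DMSO wells.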", "values": [
      {"smiles": "CC[C@@H](CO)NC(=O)[C@@H]1C=C2c3cccc4[nH]cc(c34)C[C@H]2N(C)C1", "note": "[Methylergonovine] (44 µM)", "perturbation Mahalanobis distance": "2.29 (inactive)"},
      {"smiles": "NCC(CC(=O)O)c1ccc(Cl)cc1", "note": "(stereo not drawn) [Baclofen] (4.7 µM)", "perturbation Mahalanobis distance": "1.93 (inactive)"},
      {"smiles": "COc1cc2c(cc1OC)C1CC(=O)C(CC(C)C)CN1CC2", "note": "(stereo not drawn) [Tetrabenazine] (10 µM)", "perturbation Mahalanobis distance": "4.2 (inactive)"},
      {"smiles": "COC[C@@H](NC(C)=O)C(=O)NCc1ccccc1", "note": "[Lacosamide] (49.9 µM)", "perturbation Mahalanobis distance": "3.59 (inactive)"},
      {"smiles": "CC(C)(O)C(=O)Nc1ccc([N+](=O)[O-])c(C(F)(F)F)c1", "note": "[Hydroxyflutamide] (27.1 µM)", "perturbation Mahalanobis distance": "5.03 (inactive)"},
      {"smiles": "Cc1cccc([C@H](C)c2cnc[nH]2)c1C", "note": "[Dexmedetomidine] (42 µM)", "perturbation Mahalanobis distance": "2.48 (inactive)"},
      {"smiles": "CN(C)C(=O)Oc1ccc[n+](C)c1", "note": "[Pyridostigmine  Bromide] (5.5 µM)", "perturbation Mahalanobis distance": "2.83 (inactive)"},
      {"smiles": "O=C1CC[C@@]2(O)[C@H]3Cc4ccc(O)c5c4[C@@]2(CCN3CC2CC2)[C@H]1O5", "note": "[Naltrexone] (0.44 µM)", "perturbation Mahalanobis distance": "3.73 (inactive)"},
      {"smiles": "CCN(C(C)=O)c1cccc(-c2ccnc3c(C#N)cnn23)c1", "note": "[Zaleplon] (1.6 µM)", "perturbation Mahalanobis distance": "2.43 (inactive)"},
      {"smiles": "NCC1(CC(=O)O)CCCCC1", "note": "[Gabapentin] (122.6 µM)", "perturbation Mahalanobis distance": "2.06 (inactive)"},
      {"smiles": "NC(=O)CS(=O)C(c1ccccc1)c1ccccc1", "note": "(stereo not drawn) [Armodafinil] (27.1 µM)", "perturbation Mahalanobis distance": "3.56 (inactive)"},
      {"smiles": "C[C@]12Cc3cn[nH]c3C[C@@H]1CC[C@@H]1[C@@H]2CC[C@@]2(C)[C@H]1CC[C@]2(C)O", "note": "[Stanozolol] (62.7 µM)", "perturbation Mahalanobis distance": "2.14 (inactive)"},
      {"smiles": "NC1CC1c1ccccc1", "note": "(stereo not drawn) [Tranylcypromine] (7.5 µM)", "perturbation Mahalanobis distance": "2.27 (inactive)"},
      {"smiles": "CN1C[C@H](C(=O)N[C@]2(C)O[C@@]3(O)[C@@H]4CCCN4C(=O)[C@H](Cc4ccccc4)N3C2=O)C[C@@H]2c3cccc4[nH]cc(c34)C[C@H]21", "note": "[Dihydroergotamine] (74 µM)", "perturbation Mahalanobis distance": "2.63 (inactive)"},
      {"smiles": "C[C@]12CC[C@H]3[C@@H](CCC4=CC(=O)CC[C@@]43C)[C@@H]1CC[C@@H]2O", "note": "[Testosterone] (0.17 µM)", "perturbation Mahalanobis distance": "3.32 (inactive)"},
      {"smiles": "CCC(C)C(C)(COC(N)=O)COC(N)=O", "note": "(stereo not drawn) [Mebutamate] (144.2 µM)", "perturbation Mahalanobis distance": "2.17 (inactive)"},
      {"smiles": "O=[N+]([O-])O[C@H]1CO[C@H]2[C@@H]1OC[C@H]2O[N+](=O)[O-]", "note": "[Isosorbide Dinitrate] (0.13 µM)", "perturbation Mahalanobis distance": "2.18 (inactive)"},
      {"smiles": "O=C(O)CCCc1ccc(N(CCCl)CCCl)cc1", "note": "[Chlorambucil] (8.1 µM)", "perturbation Mahalanobis distance": "2.75 (inactive)"},
      {"smiles": "C[C@]12CC[C@H]3[C@@H](CC[C@@]45O[C@@H]4C(O)=C(C#N)C[C@]35C)[C@@H]1CC[C@@H]2O", "note": "[Trilostane] (308.7 µM)", "perturbation Mahalanobis distance": "3.36 (inactive)"}
    ]},
    {"system": "MCF10A", "experiment": "perturbation Mahalanobis distance of morphological profile vs DMSO controls (Mahalanobis distance (SD units)); higher = stronger morphological change, active = 7 or more", "conditions": "screen batch: Batch2_Mahalanobis_Distance; 72 h", "method": "as §1", "values": [
      {"smiles": "CC[C@@H](CO)NC(=O)[C@@H]1C=C2c3cccc4[nH]cc(c34)C[C@H]2N(C)C1", "note": "[Methylergonovine] (44 µM)", "perturbation Mahalanobis distance": "3.37 (inactive)"},
      {"smiles": "NCC(CC(=O)O)c1ccc(Cl)cc1", "note": "(stereo not drawn) [Baclofen] (4.7 µM)", "perturbation Mahalanobis distance": "1.48 (inactive)"},
      {"smiles": "COc1cc2c(cc1OC)C1CC(=O)C(CC(C)C)CN1CC2", "note": "(stereo not drawn) [Tetrabenazine] (10 µM)", "perturbation Mahalanobis distance": "3.85 (inactive)"},
      {"smiles": "COC[C@@H](NC(C)=O)C(=O)NCc1ccccc1", "note": "[Lacosamide] (49.9 µM)", "perturbation Mahalanobis distance": "2.67 (inactive)"},
      {"smiles": "CC(C)(O)C(=O)Nc1ccc([N+](=O)[O-])c(C(F)(F)F)c1", "note": "[Hydroxyflutamide] (27.1 µM)", "perturbation Mahalanobis distance": "4.63 (inactive)"},
      {"smiles": "Cc1cccc([C@H](C)c2cnc[nH]2)c1C", "note": "[Dexmedetomidine] (42 µM)", "perturbation Mahalanobis distance": "2.42 (inactive)"},
      {"smiles": "CN(C)C(=O)Oc1ccc[n+](C)c1", "note": "[Pyridostigmine  Bromide] (5.5 µM)", "perturbation Mahalanobis distance": "2.49 (inactive)"},
      {"smiles": "O=C1CC[C@@]2(O)[C@H]3Cc4ccc(O)c5c4[C@@]2(CCN3CC2CC2)[C@H]1O5", "note": "[Naltrexone] (0.44 µM)", "perturbation Mahalanobis distance": "3.37 (inactive)"},
      {"smiles": "CCN(C(C)=O)c1cccc(-c2ccnc3c(C#N)cnn23)c1", "note": "[Zaleplon] (1.6 µM)", "perturbation Mahalanobis distance": "3.38 (inactive)"},
      {"smiles": "NCC1(CC(=O)O)CCCCC1", "note": "[Gabapentin] (122.6 µM)", "perturbation Mahalanobis distance": "2.79 (inactive)"},
      {"smiles": "NC(=O)CS(=O)C(c1ccccc1)c1ccccc1", "note": "(stereo not drawn) [Armodafinil] (27.1 µM)", "perturbation Mahalanobis distance": "2.45 (inactive)"},
      {"smiles": "C[C@]12Cc3cn[nH]c3C[C@@H]1CC[C@@H]1[C@@H]2CC[C@@]2(C)[C@H]1CC[C@]2(C)O", "note": "[Stanozolol] (62.7 µM)", "perturbation Mahalanobis distance": "3.12 (inactive)"},
      {"smiles": "NC1CC1c1ccccc1", "note": "(stereo not drawn) [Tranylcypromine] (7.5 µM)", "perturbation Mahalanobis distance": "3.55 (inactive)"},
      {"smiles": "CN1C[C@H](C(=O)N[C@]2(C)O[C@@]3(O)[C@@H]4CCCN4C(=O)[C@H](Cc4ccccc4)N3C2=O)C[C@@H]2c3cccc4[nH]cc(c34)C[C@H]21", "note": "[Dihydroergotamine] (74 µM)", "perturbation Mahalanobis distance": "3.4 (inactive)"},
      {"smiles": "C[C@]12CC[C@H]3[C@@H](CCC4=CC(=O)CC[C@@]43C)[C@@H]1CC[C@@H]2O", "note": "[Testosterone] (0.17 µM)", "perturbation Mahalanobis distance": "3.14 (inactive)"},
      {"smiles": "CCC(C)C(C)(COC(N)=O)COC(N)=O", "note": "(stereo not drawn) [Mebutamate] (144.2 µM)", "perturbation Mahalanobis distance": "3.78 (inactive)"},
      {"smiles": "O=[N+]([O-])O[C@H]1CO[C@H]2[C@@H]1OC[C@H]2O[N+](=O)[O-]", "note": "[Isosorbide Dinitrate] (0.13 µM)", "perturbation Mahalanobis distance": "2.62 (inactive)"},
      {"smiles": "O=C(O)CCCc1ccc(N(CCCl)CCCl)cc1", "note": "[Chlorambucil] (8.1 µM)", "perturbation Mahalanobis distance": "8.46 (active)"},
      {"smiles": "C[C@]12CC[C@H]3[C@@H](CC[C@@]45O[C@@H]4C(O)=C(C#N)C[C@]35C)[C@@H]1CC[C@@H]2O", "note": "[Trilostane] (308.7 µM)", "perturbation Mahalanobis distance": "2.45 (inactive)"}
    ]}
  ]
}
